The text below walks through data of PubChem BioAssay (NCI).

Among the test systems are HCT-15 colon; HT29 colon; SNB-75 CNS; SNB-19 CNS; U251 CNS; PC-3 prostate; SK-MEL-5 melanoma; UACC-62 melanoma; LOX IMVI melanoma; SK-MEL-28 melanoma; SK-MEL-2 melanoma; EKVX NSCLC; SN12C renal; UO-31 renal; TK-10 renal; ACHN renal; CAKI-1 renal; A498 renal; CCRF-CEM leukemia; MOLT-4 leukemia.
Test in all cases: NCI-60 one-dose screen, 48 h (100 = growth as untreated, 0 = no growth, -100 = all killed)
Conditions in all cases: 10 µM unless noted

The structures appear in SMILES notation. Compounds without any hit were thinned out: in the full panel of roughly 83,000, 20% have a hit.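 Testing used 96-well plates and a 48-hour single-concentration exposure. Example: -40 means 40% of the starting cells died.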 A number with no mark means an inactive call. Calls of active or inactive are those of the source. The calls were made as follows: active = growth percent below 10; inactive = the rest.

As for `COc1cc(CNS(=O)(=O)c2ccc(C)cc2)ccc1OCc1cn(-c2ccc(F)cc2)nn1`, the growth was 92.5% in the test with HCT-15 colon; 85.1% in the test on HT29 colon; 81% with SNB-75 CNS; 102% in the test on SNB-19 CNS; 97.3% in the test with U251 CNS; 83.6% in the test with PC-3 prostate. The growth in the test with SK-MEL-5 melanoma was 56.7%; in the test on UACC-62 melanoma it was 71.8%; in the test on LOX IMVI melanoma, 102%; in the test on SK-MEL-28 melanoma, 87.9%; in the test on SK-MEL-2 melanoma, 104%; in the test with EKVX NSCLC, 80.3%. The growth in the test on SN12C renal is 92.2%; in the test with UO-31 renal, 63.9%; in the test on TK-10 renal it was 116%; in the test on ACHN renal, 93.2%; with CAKI-1 renal it was 89.6%; with A498 renal, 54.1%. In addition, the growth in the test on CCRF-CEM leukemia is 79.9%; with MOLT-4 leukemia, 78.2%.
Consider `O=C1C(Cl)=C(Oc2ccccc2)C(=O)c2ccccc21`, for which the growth was 70.5% in the test with HCT-15 colon; 94.1% in the test with HT29 colon; 73.1% in the test on SNB-75 CNS; 58.4% in the test on SNB-19 CNS; 42.1% with U251 CNS; 47.8% in the test with PC-3 prostate. In addition, the growth in the test on SK-MEL-5 melanoma is 74.8%; in the test on UACC-62 melanoma, 53%; in the test with LOX IMVI melanoma, 85%; in the test with SK-MEL-28 melanoma it was 120%; with SK-MEL-2 melanoma, 73.4%; with EKVX NSCLC, 87.2%. The growth in the test with SN12C renal was 87.9%; in the test on UO-31 renal it was 51.7%; in the test on TK-10 renal it was 49.4%; with ACHN renal, 26.6%; in the test with CAKI-1 renal it was 76.9%; in the test on A498 renal, 98.7%. The growth in the test on CCRF-CEM leukemia is 8.95% (active); in the test on MOLT-4 leukemia, 57.4%.
Take `COc1cc(C(=O)n2nc(N3CCN(C)CC3)c3cc(N)ccc32)cc(OC)c1OC`: the growth in the test with HCT-15 colon was 37%; in the test with HT29 colon, 86.8%; with SNB-75 CNS, 39.9%; in the test with SNB-19 CNS, 35.2%; in the test with U251 CNS, 31.2%; with PC-3 prostate, 50.1%. Further, the growth with SK-MEL-5 melanoma was 27.3%; in the test with UACC-62 melanoma, 26.2%; in the test on LOX IMVI melanoma, 35.5%; with SK-MEL-28 melanoma, 65.8%; with SK-MEL-2 melanoma, 70.9%; in the test with EKVX NSCLC it was 34.1%. Besides, the growth in the test on SN12C renal was 39.6%; in the test on UO-31 renal, 26.4%; with TK-10 renal, 59.1%; in the test on ACHN renal, 36.8%; with CAKI-1 renal, 57.3%; with A498 renal, -3.79% (active). Further, the growth is 20.2% with CCRF-CEM leukemia and 17.3% in the test with MOLT-4 leukemia.
For the compound `CC(=O)OC[C@]12CCC(C)(C)C[C@H]1[C@@]1(O)[C@H](O)C[C@@H]3[C@@]4(C)CCCNC(C)(C)[C@@H]4CC[C@@]3(C)[C@]1(C)CC2`, the growth in the test with HCT-15 colon was 111%; in the test on HT29 colon, 109%; in the test on SNB-75 CNS it was 115%; in the test on SNB-19 CNS, 97.4%; in the test with U251 CNS it was 107%; in the test with PC-3 prostate, 102%. Further, the growth with SK-MEL-5 melanoma was 99.9%; in the test on UACC-62 melanoma, 105%; in the test with LOX IMVI melanoma, 106%; with SK-MEL-28 melanoma it was 108%; in the test with SK-MEL-2 melanoma, 112%; in the test on EKVX NSCLC, 101%. The growth was 99.5% in the test on SN12C renal; 85.8% in the test with UO-31 renal; 103% in the test on TK-10 renal; 109% in the test with ACHN renal; 106% with CAKI-1 renal; 86.5% with A498 renal. Moreover, the growth in the test on CCRF-CEM leukemia is 102%; in the test on MOLT-4 leukemia, 104%.
In the case of `N#Cc1c(-c2cccs2)cc(-c2cccnc2)[nH]c1=O`, the growth in the test on HCT-15 colon is 102%; in the test with HT29 colon, 111%; with SNB-75 CNS it was 102%; in the test on SNB-19 CNS it was 98.1%; in the test on U251 CNS, 96.9%; with PC-3 prostate, 101%. Also, the growth is 102% with SK-MEL-5 melanoma; 95.5% with UACC-62 melanoma; 97.5% with LOX IMVI melanoma; 104% in the test with SK-MEL-28 melanoma; 113% in the test on SK-MEL-2 melanoma; 105% in the test with EKVX NSCLC. For the same compound, the growth with SN12C renal is 95.2%; in the test with UO-31 renal it was 78%; in the test with TK-10 renal it was 109%; in the test on ACHN renal, 97.2%; in the test with CAKI-1 renal, 96.1%; in the test with A498 renal it was 141%. The growth was 94.7% with CCRF-CEM leukemia and 108% with MOLT-4 leukemia.
With `Cc1cc2c(O)c(-c3cccc(Cl)c3)c3sc(=O)oc3c2cc1C`, the growth with HCT-15 colon was 43.2%; in the test on HT29 colon it was 111%; in the test with SNB-75 CNS it was 36.1%; in the test on SNB-19 CNS, 45.4%; with U251 CNS it was 21.9%; in the test with PC-3 prostate, 60.9%. Further, the growth in the test on SK-MEL-5 melanoma is 18.9%; in the test with UACC-62 melanoma, 27%; in the test on LOX IMVI melanoma, 45.1%; in the test with SK-MEL-28 melanoma, 52.2%; in the test with SK-MEL-2 melanoma, 37.8%; in the test with EKVX NSCLC, 93.9%. Besides, the growth with SN12C renal was 36.7%; in the test with UO-31 renal it was 54.2%; in the test on TK-10 renal, 122%; in the test on ACHN renal it was 44.5%; in the test on CAKI-1 renal, 40.5%; in the test on A498 renal it was 9.01% (active). Further, the growth in the test on CCRF-CEM leukemia is 44.8%; in the test with MOLT-4 leukemia, 45.8%.
Regarding `C#Cc1ccc(NC(=O)c2ccc(/C=C/C(=O)c3nccn3C)cc2)cc1`, the growth in the test on HCT-15 colon is -44.4% (active); in the test on HT29 colon, -17.3% (active); in the test with SNB-75 CNS, -98.3% (active); in the test on SNB-19 CNS, -78.9% (active); in the test on U251 CNS it was -67% (active); in the test with PC-3 prostate it was -56.2% (active). Also, the growth is -94.3% (active) with SK-MEL-5 melanoma; -50.7% (active) in the test with UACC-62 melanoma; -93% (active) with LOX IMVI melanoma; -30.7% (active) with SK-MEL-28 melanoma; -30.4% (active) in the test with SK-MEL-2 melanoma; -75.4% (active) with EKVX NSCLC. Further, the growth with SN12C renal was -37.5% (active); in the test with UO-31 renal it was -98.8% (active); in the test with TK-10 renal it was -2.59% (active); with ACHN renal, -72.1% (active); in the test on CAKI-1 renal it was -81.6% (active); in the test with A498 renal, -70.3% (active). For the same compound, the growth in the test on CCRF-CEM leukemia was -9.16% (active); in the test with MOLT-4 leukemia, -10% (active).
